The nature of test [1]: reducers of endogenous Her2 protein level, primary screen, SKBR3 breast tumor cells, AlphaScreen, ATP viability (AID 461;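 active means Her2 level under about 52% in both replicate screens, with viability over 70% of control, limit read from the data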;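 on Her2 level: lower value means less Her2 protein in the cells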;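 on viability: percent of carrier control wells set as 100% viability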). The settings on record: 18-24 h, measured here: SKBR3 viability, ATP luminescence, at 10 µM.
The target in test [2] is Receptor tyrosine-protein kinase erbB-2 (Homo sapiens) (UniProt P04626). Described as above. The note with it: 18-24 h, at 10 µM, stronger effect = lower value.
Chain of Receptor tyrosine-protein kinase erbB-2 (Homo sapiens) (P04626 whole entry, looked up): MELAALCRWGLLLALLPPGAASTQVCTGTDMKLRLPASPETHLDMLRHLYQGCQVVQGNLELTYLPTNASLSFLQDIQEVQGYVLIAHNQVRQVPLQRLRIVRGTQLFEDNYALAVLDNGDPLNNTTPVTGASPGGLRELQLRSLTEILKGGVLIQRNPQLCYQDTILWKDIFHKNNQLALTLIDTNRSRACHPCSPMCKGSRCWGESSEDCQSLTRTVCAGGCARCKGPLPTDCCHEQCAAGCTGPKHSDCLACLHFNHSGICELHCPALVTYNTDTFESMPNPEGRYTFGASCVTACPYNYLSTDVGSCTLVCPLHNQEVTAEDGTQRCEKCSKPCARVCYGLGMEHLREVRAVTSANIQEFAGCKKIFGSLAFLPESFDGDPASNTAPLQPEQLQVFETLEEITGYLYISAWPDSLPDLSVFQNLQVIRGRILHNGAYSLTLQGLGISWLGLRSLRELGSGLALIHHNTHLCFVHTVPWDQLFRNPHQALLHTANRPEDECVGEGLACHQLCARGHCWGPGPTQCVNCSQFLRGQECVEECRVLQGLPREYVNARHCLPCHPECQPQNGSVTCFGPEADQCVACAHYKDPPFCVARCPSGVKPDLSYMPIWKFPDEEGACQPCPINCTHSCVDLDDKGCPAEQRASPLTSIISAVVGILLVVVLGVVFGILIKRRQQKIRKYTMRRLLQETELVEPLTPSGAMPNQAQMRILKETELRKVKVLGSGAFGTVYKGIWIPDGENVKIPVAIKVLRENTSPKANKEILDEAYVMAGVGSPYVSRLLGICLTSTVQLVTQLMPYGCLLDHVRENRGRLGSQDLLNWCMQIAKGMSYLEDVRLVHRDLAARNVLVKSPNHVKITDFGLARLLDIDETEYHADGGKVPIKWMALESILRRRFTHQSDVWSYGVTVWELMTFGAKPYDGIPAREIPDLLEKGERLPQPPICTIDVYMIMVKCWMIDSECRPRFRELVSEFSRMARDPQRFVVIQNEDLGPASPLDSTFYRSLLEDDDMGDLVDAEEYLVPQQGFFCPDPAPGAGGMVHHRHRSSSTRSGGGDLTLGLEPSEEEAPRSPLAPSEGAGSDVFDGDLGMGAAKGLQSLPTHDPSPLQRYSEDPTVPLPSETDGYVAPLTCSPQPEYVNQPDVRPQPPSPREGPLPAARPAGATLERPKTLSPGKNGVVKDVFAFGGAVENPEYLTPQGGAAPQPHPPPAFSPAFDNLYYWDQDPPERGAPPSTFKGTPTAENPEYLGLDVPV
Test [3] can be described thus: SK-BR-3 cell growth inhibitors, pilot screen, 24 h, human (AID 572;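 active means viability at or below 10% of carrier control in both of two separate runs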;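 further: compound exposure lasted between 18 and 24 h rather than exactly 24 h; 100% = carrier-treated control wells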). The note with it: SK-BR-3 viability, CellTiter-Glo luminescence, at 10 µM, stronger effect = lower value.
A short description of test [4]: HUVEC growth inhibition – cell-based, human, primary screen (AID 575;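 active means viability at or below 30% in both replicate assays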;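 further: 100% = median of untreated cell wells with 0.1% DMSO on each plate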). The settings on record: HUVEC proliferation, CellTiter-Glo luminescence, 72 h; at 10 µM; stronger effect = lower value.
A short description of test [5]: growth inhibitors of H69AR lung tumor, primary screen, human, duplicate replicates (AID 580;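 active means viability at or under a set limit in both replicates, limit being median viability minus 3 SD, cut at about 48% in these data, passing the limit was not always enough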;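 further: 100% = mean luminescence of untreated wells and 0% = no signal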). The settings on record: H69AR lung tumor cells viability, ATP luminescence, 72 h; at 10 µM; stronger effect = lower value.
Test [6] can be described thus: reversal of MRP1-mediated doxorubicin resistance, pilot screen, H69AR cells, doxorubicin co-treatment (AID 601;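 active means viability loss from added drug above about 55%, and viability with drug at most 40%, in both replicates, limit read from the data, passing the limit was not always enough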). The note with it: CellTiter-Glo, 72 h, at 10 µM; for differential viability (reversal): stronger effect = higher value.
Test [7] in a line: 384-well plate pilot, post-Golgi transport modulator project, inhibition of yeast transport mutant growth (AID 636; in the data active means inhibition above about 31%). The settings on record: absorbance 615 nm, about 18 h, stronger effect = higher value.
The nature of test [8]: growth suppression of yeast trafficking mutant, preliminary HTS, modulators of trafficking downstream of Golgi apparatus project, 1536-format plate, OD 615 nm (AID 637; in the data active means inhibition above about 30%). The note with it: yeast transport mutant growth, absorbance 615 nm, 18 h; stronger effect = higher value.
The nature of test [9]: OD615 S. cerevisiae growth inhibition, permissive medium, pilot counter-assay, permissive growth control for S. cerevisiae lifespan shortening project (AID 705). The note with it: OD615, 24 h, at 10 µM, stronger effect = higher value.
Test [10] can be described thus: Restrictive medium S. cerevisiae growth inhibition, OD615, pilot screen of yeast lifespan reduction project, restrictive growth control (AID 706;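 active means growth inhibition above a set limit, 3 SD over mean compound inhibition, in both replicates, cut at about 43% in these data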;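 further: modified DeaD lifespan yeast strain shifted to restrictive glucose medium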). The note with it: OD615, 48 h, at 10 µM, stronger effect = higher value.
Test [11] can be described thus: viability gain of MRP-1-high H69AR cells under doxorubicin, pilot screen, MRP-1 activator project, CellTiter-Glo, duplicate (AID 807;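 active means viability increase at or above a cutoff of the median across tested compounds plus 3 SD, cut at about 8.5% in these data, passing the limit was not always enough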;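 further: compound pretreatment 18-22 h then 72 h combined with doxorubicin; 0% = doxorubicin alone and 100% = vehicle without doxorubicin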). The settings on record: H69AR viability with doxorubicin, CellTiter-Glo luminescence; at 10 µM; stronger effect = higher value.
Test [12] can be described thus: growth suppression of beta-catenin knockout HCT116, pilot screen, human colon tumor cells (AID 823;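 active means cell viability at or below a set limit in both duplicate runs, the limit being the all-compound median minus 4 SD, cut at about 23% in these data, passing the limit was not always enough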;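 further: 0% = wells killed by 20 µM Hyamine and 100% = untreated DMSO cell wells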). The note with it: CellTiter-Glo, 60 h, at 10 µM, stronger effect = lower value.
Test [13] in a line: growth suppression of PTEN-deleted HCT116, pilot screen, cell-based, HCT116 clonal line, CellTiter-Glo (AID 824;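 active means viability at or below 27.92% in each of two runs, the all-compound median minus 4 SD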;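 further: 0% = 20 µM Hyamine control and 100% = vehicle cell control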). The settings on record: 60 h, at 10 µM, stronger effect = lower value.
A short description of test [14]: inhibitors of the yeast RAM network, pilot screen, dse1pr::URA3 reporter, 5-FOA selection (AID 869;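 active means inhibition over a set limit, the all-compound mean plus 3 SD, in both replicate runs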;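 further: 0% = DMSO wells with no growth and 100% = 10 µM 1-NA-PP1 with full growth; RAM network block rescues cells from 5-FOA so hits raise OD615 growth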). The note with it: S. cerevisiae dse1pr::URA3 5-FOA growth, OD615, 2 d; at 10 µM; stronger effect = higher value; strain carries analog-sensitive mutant Cbk1 kinase.
Test [15] in a line: RAM signaling pathway blockade in yeast – S. cerevisiae, Pdr1DBD-CYC8 efflux-inhibited sensitized strain, primary screen (AID 1298;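 active means RAM network inhibition above 8.4% in each of two replicates, 3 SD over the compound average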;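 further: 0% = DMSO untreated cells without growth and 100% = 10 µM 1-NA-PP1 full growth; higher means more yeast growth rescued from 5-FOA killing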). The note with it: S. cerevisiae cbk1-as DSE1-URA3 strain, 5-FOA growth OD615, 2 d; at 50 µM; stronger effect = higher value.
The mark [16] stands for this setting: H69AR cells + 2 uM doxorubicin, measured here: viability with 2 uM doxorubicin, stronger effect = lower value.
[17] abbreviates: H69AR cells, compound alone cytotoxicity.

SMILES strings stand for the structures. Results filed as inconclusive are left out. Activity calls are given as the source filed them.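 How the source made its calls, unless noted: active means growth inhibition above 25% in both replicates, a cutoff set 3 SD above the mean; inconclusive means above 25% in only one replicate; inactive means the rest.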

Consider `Cc1nnc(NC(=O)c2ccco2)s1`, for which the viability was 98.5% in test [1]; 98.5% (inactive) in [3]; 98.6% (inactive) in test [4]; 104% (inactive) in test [5]; 96.3% in [6] (setting [16]); 104% in test [6] (setting [17]). The viability was 94.9% (inactive) in test [12] and 97.2% (inactive) in [13]. Besides, in test [2], the Her2 level was 92.5% (inactive). Also, in test [6] (H69AR cells + 2 uM doxorubicin), the differential viability (reversal) is 7.39% (inactive). Also, the inhibition is -4.13% (inactive) in test [7], 7.21% (inactive) in [8] and 0.67% (inactive) in [14]. Moreover, the growth inhibition in test [9] was -10.1% (inactive); in test [10], -8.55% (inactive). In test [11], the viability increase was 4.22% (inactive). Besides, the RAM network inhibition in [15] was 0.21% (inactive).
Turning to `COc1ccccc1NC(=O)C1(C)Cc2ccccc2C(=O)O1` (stereo not given), the viability in test [1] was 106%; in test [3], 106% (inactive); in test [4] it was 102% (inactive); in [5], 91.7% (inactive); in test [6] (setting [16]), 88.8%; in test [6] (setting [17]) it was 91.7%. The viability in [12] was 107% (inactive); in test [13], 99.8% (inactive). Moreover, the Her2 level in [2] is 108% (inactive). Further, the differential viability (reversal) in [6] (H69AR cells + 2 uM doxorubicin) was 2.89% (inactive). Further, the results for the inhibition in test [7], in test [8] and in test [14] were -2.82% (inactive), 0.67% (inactive) and 1.77% (inactive), respectively. For the same molecule, the growth inhibition in test [9] was -6.73% (inactive); in [10] it was 5.93% (inactive). For the same molecule, in [11], the viability increase is -0.93% (inactive). In [15], the RAM network inhibition is 5.4% (inactive).
Consider `COCCN(CCOC)Cc1c(C)[nH]c2ccccc2c1=O`, for which the viability was 96.5% in test [1]; 96.5% (inactive) in test [3]; 105% (inactive) in [4]; 89.4% (inactive) in [5]; 93.8% in test [6] (setting [16]); 89.4% in test [6] (setting [17]). For the same molecule, the viability in [12] is 92.1% (inactive); in [13], 91.3% (inactive). Besides, the Her2 level in test [2] was 98% (inactive). In addition, the differential viability (reversal) in [6] (H69AR cells + 2 uM doxorubicin) was -4.47% (inactive). The inhibition is 1.28% (inactive) in test [7], -7.5% (inactive) in test [8] and 1.22% (inactive) in test [14]. Besides, the growth inhibition was -0.675% (inactive) in test [9] and -3.83% (inactive) in [10]. The viability increase in test [11] is -2.47% (inactive). Also, the RAM network inhibition in [15] is 3.31% (inactive).
As for `Cc1c(NC(=O)C2CCCCN2S(=O)(=O)c2ccc(Cl)cc2)c(=O)n(-c2ccccc2)n1C` (stereo not given), the viability is 112% in test [1]; 112% (inactive) in test [3]; 90.1% (inactive) in [4]; 91.3% (inactive) in test [5]; 98.2% in [6] (setting [16]); 91.3% in [6] (setting [17]). Further, the viability in test [12] is 96.9% (inactive); in test [13], 103% (inactive). Moreover, the Her2 level in [2] was 120% (inactive). Moreover, the differential viability (reversal) in [6] (H69AR cells + 2 uM doxorubicin) is -6.92% (inactive). For the same molecule, the results for the inhibition in test [7], in test [8] and in [14] were -3.47% (inactive), -1% (inactive) and 0.76% (inactive), respectively. The results for the growth inhibition in [9] and in test [10] were -2.56% (inactive) and -1.4% (inactive), respectively. The viability increase in test [11] was -1.13% (inactive). Further, in [15], the RAM network inhibition is -0.87% (inactive).
Consider `Cc1c(C(=O)OCc2ccccc2)[nH]c2c1C(=O)CC(c1ccco1)C2` (stereo not given), for which the viability is 86.5% in test [1]; 86.5% (inactive) in test [3]; 7.06% (active) in test [4]; 6.48% (active) in test [5]; 8.71% in test [6] (setting [16]); 6.48% in [6] (setting [17]). Further, the results for the viability in test [12] and in test [13] were 16.3% (active) and 18.2% (active), respectively. Further, the Her2 level in [2] was 40.5% (active). Further, the differential viability (reversal) in [6] (H69AR cells + 2 uM doxorubicin) is -2.23% (inactive). Also, the figures for the inhibition in test [7], in [8] and in test [14] were 4.87% (inactive), -0.5% (inactive) and 1.69% (inactive), respectively. In addition, the results for the growth inhibition in test [9] and in [10] were -15.1% (inactive) and -7.56% (inactive), respectively. In addition, in test [11], the viability increase is -4.85% (inactive). Further, the RAM network inhibition in [15] was 1% (inactive).
As for `COC(=O)Cn1ncc2c(C)n(Cc3ccccc3)c(C)c2c1=O`, the viability is 122% in [1]; 122% (inactive) in [3]; 107% (inactive) in test [4]; 96% (inactive) in [5]; 88.9% in test [6] (setting [16]); 96% in [6] (setting [17]). Besides, the values for the viability in test [12] and in test [13] were 100% (inactive) and 96.7% (inactive), respectively. Also, the Her2 level in [2] is 112% (inactive). In addition, the differential viability (reversal) in test [6] (H69AR cells + 2 uM doxorubicin) is 7.04% (inactive). The inhibition in test [7] is -3.73% (inactive); in test [8] it was 2% (inactive); in [14], 0.365% (inactive). Further, the growth inhibition in test [9] was -7.07% (inactive); in [10], -6.09% (inactive). Moreover, the viability increase in test [11] is 2.78% (inactive). Moreover, the RAM network inhibition in test [15] is 2.88% (inactive).
Consider `Cc1ccnc(NC(=O)C2CCC(CNc3c(N4CCCC4)c(=O)c3=O)CC2)c1` (stereo not given), for which the viability in test [1] was 93%; in test [3], 93% (inactive); in test [4], 92.2% (inactive); in test [5], 90.2% (inactive); in test [6] (setting [16]), 89%; in test [6] (setting [17]) it was 90.2%. For the same molecule, the viability was 72.4% (inactive) in test [12] and 71.6% (inactive) in test [13]. The Her2 level in test [2] was 93.5% (inactive). In addition, the differential viability (reversal) in [6] (H69AR cells + 2 uM doxorubicin) is 1.23% (inactive). In addition, the inhibition was -0.64% (inactive) in test [7], -3.83% (inactive) in test [8] and 0.595% (inactive) in [14]. The growth inhibition is -3.06% (inactive) in [9] and 4.16% (inactive) in [10]. Besides, the viability increase in test [11] was -1.61% (inactive). In test [15], the RAM network inhibition is -0.21% (inactive).
Consider `CCSc1nc(O)c(CC)c(=O)n1C(C)CC` (stereo not given), for which the viability in test [1] was 104%; in test [3], 104% (inactive); in test [4] it was 97.9% (inactive); in test [5], 108% (inactive); in test [6] (setting [16]) it was 93.2%; in test [6] (setting [17]), 108%. Further, the figures for the viability in test [12] and in test [13] were 98.6% (inactive) and 93.7% (inactive), respectively. The Her2 level in test [2] was 128% (inactive). In addition, the differential viability (reversal) in test [6] (H69AR cells + 2 uM doxorubicin) is 14.9% (inactive). Further, the inhibition in [7] was -6% (inactive); in [8] it was -0.48% (inactive); in test [14], -0.63% (inactive). Further, the values for the growth inhibition in test [9] and in [10] were -9.35% (inactive) and -3.4% (inactive), respectively. Also, the viability increase in test [11] was -0.54% (inactive). For the same molecule, the RAM network inhibition in [15] was 11.3% (inactive).
As to `COc1ccc(OC)c(C2=NOC(C(=O)Nc3cc(C)nn3-c3ccccc3)C2)c1` (stereo not given), the viability in test [1] is 86.5%; in test [3], 86.5% (inactive); in [4], 114% (inactive); in [5] it was 95.2% (inactive); in test [6] (setting [16]) it was 85.5%; in test [6] (setting [17]) it was 95.2%. Moreover, the viability was 94.2% (inactive) in [12] and 94.9% (inactive) in test [13]. Also, the Her2 level in test [2] is 106% (inactive). Further, the differential viability (reversal) in test [6] (H69AR cells + 2 uM doxorubicin) is 9.74% (inactive). For the same molecule, the values for the inhibition in [7], in test [8] and in test [14] were -2.56% (inactive), -0.33% (inactive) and 1.83% (inactive), respectively. Besides, the growth inhibition in test [9] was -7.35% (inactive); in test [10], -4.62% (inactive). Also, the viability increase in test [11] is 0.16% (inactive). Also, the RAM network inhibition in [15] was 7.22% (inactive).
For `COc1cccc(-c2nnc(NC(C)=O)o2)c1`, the viability is 93.5% in [1]; 93.5% (inactive) in [3]; 103% (inactive) in test [4]; 98.8% (inactive) in test [5]; 91.6% in test [6] (setting [16]); 98.8% in test [6] (setting [17]). For the same molecule, the viability in [12] is 101% (inactive); in test [13], 105% (inactive). Also, in [2], the Her2 level is 99.5% (inactive). In addition, the differential viability (reversal) in test [6] (H69AR cells + 2 uM doxorubicin) was 7.19% (inactive). The results for the inhibition in test [7], in test [8] and in test [14] were -5.47% (inactive), -4.33% (inactive) and 1.76% (inactive), respectively. For the same molecule, the results for the growth inhibition in test [9] and in test [10] were -0.545% (inactive) and 1.75% (inactive), respectively. The viability increase in test [11] is -1% (inactive). In addition, the RAM network inhibition in [15] is 1.45% (inactive).

These data come from PubChem BioAssay.
